Compounds with a hit are over-represented: about 1.6% of the library has one in this group of screens.
KCNQ2 inh: rat KCNQ2 potassium channel inhibitors, primary screen, cell-based, CHO-K1, FluxOR thallium flux, B-score | 310,000 tested, 1.1% active | Potassium voltage-gated channel subfamily KQT member 2 (Rattus norvegicus), O88943 | 20 min; hits give low values | B-score at 10 µM;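 active = fluorescence ratio B-score at most minus 3 library SDs, with starting brightness B-score within 2 library SDs, cut at about -5.5 in these data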
Target sequence (O88943 whole entry, looked up): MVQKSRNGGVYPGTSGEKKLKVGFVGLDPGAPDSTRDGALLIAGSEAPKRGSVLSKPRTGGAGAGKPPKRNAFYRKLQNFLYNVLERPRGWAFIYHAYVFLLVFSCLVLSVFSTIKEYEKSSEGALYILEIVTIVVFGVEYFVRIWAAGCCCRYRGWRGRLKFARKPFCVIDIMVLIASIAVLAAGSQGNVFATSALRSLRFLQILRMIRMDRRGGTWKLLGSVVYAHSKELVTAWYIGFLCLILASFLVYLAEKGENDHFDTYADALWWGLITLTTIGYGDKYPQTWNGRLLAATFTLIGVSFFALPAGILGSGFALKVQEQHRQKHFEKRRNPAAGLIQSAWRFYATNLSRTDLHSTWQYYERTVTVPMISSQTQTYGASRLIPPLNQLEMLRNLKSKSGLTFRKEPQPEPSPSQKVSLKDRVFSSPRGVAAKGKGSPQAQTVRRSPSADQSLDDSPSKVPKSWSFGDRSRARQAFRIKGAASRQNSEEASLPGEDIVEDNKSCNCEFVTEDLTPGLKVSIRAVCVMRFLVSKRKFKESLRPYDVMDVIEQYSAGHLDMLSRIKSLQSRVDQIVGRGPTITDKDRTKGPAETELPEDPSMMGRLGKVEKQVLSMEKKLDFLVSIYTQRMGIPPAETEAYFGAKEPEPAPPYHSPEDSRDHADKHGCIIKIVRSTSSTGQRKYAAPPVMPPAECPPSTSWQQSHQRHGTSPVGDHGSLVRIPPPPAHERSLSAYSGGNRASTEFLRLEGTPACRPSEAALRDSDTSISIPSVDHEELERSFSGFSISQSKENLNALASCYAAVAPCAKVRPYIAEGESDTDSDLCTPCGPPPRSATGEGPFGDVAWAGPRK
KCNQ2 pot: potentiators of rat KCNQ2 potassium channel; CHO-K1 KCNQ2, FluxOR thallium flux fluorescence; hits give high values; AID 2239, 2010; 310,000 tested, 0.54% active; B-score at 10 µM; Potassium voltage-gated channel subfamily KQT member 2 (Rattus norvegicus), O88943;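 active = fluorescence ratio B-score at least 3 SD of library B-scores, with initial fluorescence B-score within 3 of them, cut at about 5.3 in these data; same plate scores as AID 2156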;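 also: B-score of peak minus minimum over baseline fluorescence ratio after K+ and Tl+ stimulus; positive B-score means potentiation of KCNQ2 with more thallium influx and brighter signal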
Kir21 conf inh: mouse Kir2.1 channel blockers, retest, confirmation, cell-based, FluxOR thallium flux, duplicate; shares compounds with KCNQ2 pot; Kir2.1-expressing cells, FluxOR thallium flux fluorescence; hits give low values; Tl flux remaining, % of negative control (hits give low values), % at 10 µM; 2,300 tested, 41% active; AID 2032, 2009;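 active = Primary-screen hit whose thallium flux fell at least 3 control SD below untreated wells in both duplicates, with normal baseline fluorescence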;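 also: 0% = blank wells without stimulus and 100% = stimulated no-compound controls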
HEK293 ctr: parental HEK293 activity in Kir2.1 inhibitor counter-screen | AID 2105 | 2,300 tested, 19% active | shares compounds with KCNQ2 pot | FluxOR signal as % of negative control (100 = no effect), % at 10 µM | parental HEK293 cells, FluxOR thallium flux fluorescence; 0% = unstimulated blank wells;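 active = dye signal at least 3 control SD above or below untreated wells in both duplicates, raw fluorescence within 3, either direction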;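 also: percent is based on the flux ratio of peak minus minimum fluorescence over baseline F0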
CHO-K1 ctr: nonspecific thallium flux increase in parental CHO-K1, confirmation, counter-screen for KCNQ2 potentiator project, cell-based, FluxOR thallium flux, duplicate | shares compounds with KCNQ2 pot | parental CHO-K1 cells, FluxOR thallium flux fluorescence; zero = vehicle mean+3SD, 100% = vehicle-minus-blank window | activity increase over 3SD of controls, % at 10 µM | 1,200 tested, 43% active | AID 2282, 2010;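 active = signal rise of at least 3 SD above the untreated control mean, in both duplicate wells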;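 also: counter screen of KCNQ2 potentiator hits so any rise reflects channel-independent effects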
KCNQ1 pot spec: human KCNQ1 channel potentiation off-target, confirmation, selectivity assay for KCNQ2 potentiator project, cell-based, CHO, FluxOR thallium flux; shares compounds with KCNQ2 pot; CHO KCNQ1 stable, FluxOR thallium flux fluorescence; beyond 3SD, as % of vehicle-control signal; 1,200 tested, 28% active; activation over 3SD threshold, % at 10 µM;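 active = fluorescence ratio rise of at least 3 SD of vehicle wells above their mean, in both replicate wells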;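 also: 0% = vehicle mean plus 3 SD and 100% = vehicle minus unstimulated blank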
KCNQ2 pot confirm: rat KCNQ2 channel potentiators, confirmation, cell-based, CHO, FluxOR thallium flux, duplicate; shares compounds with KCNQ2 pot; CHO-KCNQ2 cells, FluxOR thallium flux fluorescence; potentiation, less the hit threshold, % at 10 µM; 1,200 tested, 68% active;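 active = fluorescence ratio rising 3 SD or more over the vehicle control mean in both replicates, plus primary screen hit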;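 also: peak minus minimum thallium fluorescence divided by baseline after K/Tl stimulus; 0% = vehicle mean plus 3 SD and 100% = vehicle minus unstimulated blank difference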
Kir21 spec: mouse Kir2.1 channel activation off-target, confirmation, selectivity assay for KCNQ2 potentiator project, cell-based, HEK293, FluxOR thallium flux | shares compounds with KCNQ2 pot | 1,200 tested, 2% active | activity over 3SD threshold, % at 10 µM | HEK293 Kir2.1, FluxOR thallium flux fluorescence | AID 2345, 2010;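 active = fluorescence ratio rise of at least 3 SD above the vehicle-control mean, seen in both replicates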;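 also: 0% = vehicle mean plus 3 SD and 100% = vehicle minus no-stimulus blank window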
KCNQ2 W236L pot: potentiators of retigabine-insensitive KCNQ2 W236L, mechanism study for KCNQ2 potentiator project, cell-based, rat KCNQ2 W236L, CHO, automated patch clamp | shares compounds with KCNQ2 pot | automated patch clamp current | current increase over 3SD of negative controls (%), hits give high values, % at 25 µM | 940 tested, 10% active | AID 2558, 2010;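 active = current increase at least 3 SD of the untreated controls above them in both duplicate recordings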
Starred values were filed as active, the others as inactive; i = inactive; / = no result shown.

SMILES	KCNQ2 inh	KCNQ2 pot	Kir21 conf inh	HEK293 ctr	others
CC(=O)c1ccc(-n2nncc2-c2ccc([N+](=O)[O-])cc2)cc1	i	/	/	/
Cc1ccc(Nc2nc(-c3cccs3)cs2)nc1	i	3	i	i
CC1C(=O)N2CCCc3cc(NC(=O)C(=O)NCCCc4ccccc4)cc1c32 (stereo unspecified)	i	/	/	/
COc1cc(C)ccc1OCCCCNCc1ccccc1	i	0.05	58%*	i
COc1ccc(OCC(=O)NNC(=S)NC(=O)c2ccc(Br)o2)cc1	i	/	/	/
CN(Cc1cccs1)C(=O)CNC(=O)c1ccco1	i	0.66	/	/
CC(C)C/C=C1\CCc2c([nH]c3ccccc23)C1=O	i	2.2	/	/
CC(C)CN1C(=O)C(=O)N(CC(=O)c2ccc[nH]2)C1=O	i	1.7	/	/
CSc1ccc2c(c1)N(CCC1CCCCN1C)c1ccccc1S2 (stereo unspecified)	-5.8*	-5.8	23%*	i
Clc1ccc(Nc2ccc(Cl)nn2)cc1	i	6.6*	i	i	CHO-K1 ctr=17*;KCNQ1 pot spec=36*;KCNQ2 pot confirm=14*;Kir21 spec=-33;KCNQ2 W236L pot=25%*
C=C(C)CSc1nc2sc3c(c2c(=O)n1-c1ccc(C)cc1)CCN(C)C3	i	/	/	/
CCc1ccc(C(C)NC(=O)/C=C/c2ccc(Br)cc2)cc1 (stereo unspecified)	i	8.7*	i	i	CHO-K1 ctr=-15;KCNQ1 pot spec=-15;KCNQ2 pot confirm=24*;Kir21 spec=-28;KCNQ2 W236L pot=i
COCCCn1c(SCC(=O)NC(C)(C)C)nnc1-c1cccs1	i	0.45	/	/
CN(/N=C/c1cc(Br)cc(Br)c1O)c1ccccc1	i	/	/	/
COc1ccccc1OCc1nc2ccccc2[nH]1	i	/	/	/
C=CCn1c(SCC(N)=O)nnc1-c1cccc(Br)c1	i	0.43	/	/
CCCCN(CC)CCCNC(=O)c1ccc(CS(=O)(=O)c2ccccc2C)o1	i	/	/	/
COc1cccc(OC)c1C(=O)Nc1ccnn1C	i	0.61	/	/
CC(C)c1ccccc1-n1c(-c2cccnc2)n[nH]c1=S	i	/	/	/
O=C(Nc1c2c(nn1-c1ccc(F)cc1)CS(=O)C2)c1ccc(Br)o1 (stereo unspecified)	i	0.96	/	/
CC(C)(C)OC(=O)N1CCC[C@H]1c1nnc(SCc2ccccc2Cl)o1	i	/	i	70%*
COCC(=O)NC(c1ccccc1)c1ccccc1	i	8*	i	i	CHO-K1 ctr=-19;KCNQ1 pot spec=-33;KCNQ2 pot confirm=-15;Kir21 spec=-36
O=C(CN1CCN(c2ccc(F)cc2)CC1)NCc1ccc(Cl)cc1	i	/	/	/
CSc1ncc(C(=O)Nc2cccnc2)c(C(F)(F)F)n1	i	/	/	/
O=C(COC(=O)C1CCN(c2ccc(C(F)(F)F)cn2)CC1)c1ccccc1Cl	i	/	/	/
SMILES	KCNQ2 inh	KCNQ2 pot	Kir21 conf inh	HEK293 ctr	others
COc1cccc(-c2nn(-c3ccccc3)cc2C(=O)O)c1	i	0.55	/	/
O=C(NCc1nnc(SCC(=O)N2CCCC2)o1)c1ccccc1	i	/	/	/
O=c1c2c3c(sc2[nH]c(=S)n1Cc1ccco1)CCC3	i	4.7	/	/
O=C(Oc1ccccc1C(=S)N1CCOCC1)c1cccc([N+](=O)[O-])c1	i	0.06	/	/
Cc1ccccc1OCCSc1nnc(C)n1-c1ccccc1	i	/	46%*	i
COc1ccc(C2SCC(=O)N2Cc2ccccc2)cc1 (stereo unspecified)	i	/	/	/
COc1ccc(S(=O)(=O)N2CCc3ccccc32)cc1OC	i	0.13	52%*	i
C=CC(C)(C)c1cc2cc3ccoc3cc2oc1=O	i	1.9	/	/
CCOC(=O)C(=CNc1ccc(NC2=NCC(C)(C)S2)cc1)C(=O)OCC	i	/	58%*	i
CSc1ccc(NC(=O)NCCCN2CCC(Cc3ccccc3)CC2)cc1	i	/	64%*	i
N=c1c2c(-c3ccccc3)c(-c3ccccc3)oc2ncn1CCN1CCOCC1	i	/	/	/
COc1ccc(C(=O)C(c2ccccc2)N2CCOCC2)cc1 (stereo unspecified)	i	1.2	/	/
O=C(COC(=O)c1ccccn1)Nc1cccnc1Cl	i	/	/	/
CN(CC(=O)NCCc1ccc(F)cc1)Cc1ccc(Br)cc1	-5.7*	-5.7	58%*	i
CCC(NC(=S)NC1CCCCC1)c1ccc(C)cc1 (stereo unspecified)	i	22*	i	i	CHO-K1 ctr=-6;KCNQ1 pot spec=-15;KCNQ2 pot confirm=71*;Kir21 spec=-46;KCNQ2 W236L pot=i
COc1ccccc1CCC(=O)N(C)CC(=O)Nc1ccc(Cl)c(C(F)(F)F)c1	i	/	/	/
CCCCCCCn1c(NC(=O)CC)nc2ccccc21	i	10*	i	i	CHO-K1 ctr=-21;KCNQ1 pot spec=-5;KCNQ2 pot confirm=61*;Kir21 spec=-45;KCNQ2 W236L pot=i
COc1ccc([N+](=O)[O-])cc1/C=N/NC(=O)CNC(=O)c1cccc(F)c1	i	/	/	/
CCCCCCCCCCOC(=O)Cn1c(COc2ccc(OC)cc2)[n+](C)c2ccccc21	i	1.6	i	i

Compound activity as filed in PubChem BioAssay.
